According to PubChem BioAssay AID1851 (National Center for Advancing Translational Sciences (NCATS), 2009):
The whole screen tested about 16,000 compounds, of which about 4,000 (25%) were called active. Inconclusive results (about 26%) are left out. The call rests on the fitted dose curve; in most records, active means well fitted curve in the direction sought with a large enough effect; inconclusive means small, poorly fitted or top-dose-only effect, or effect the other way; inactive means no such curve, though single readings can be large or run the other way. Only a sample is shown.

molecular target: Cytochrome P450 2C9 (Homo sapiens) (UniProt P11712); experiment: Cytochrome panel assay with activity outcomes; conditions: recombinant CYP, pro-luciferin dealkylation, luminescence, p450-cyp2c9; series mostly up to 57.1 µM
Sequence (P11712 whole entry, looked up): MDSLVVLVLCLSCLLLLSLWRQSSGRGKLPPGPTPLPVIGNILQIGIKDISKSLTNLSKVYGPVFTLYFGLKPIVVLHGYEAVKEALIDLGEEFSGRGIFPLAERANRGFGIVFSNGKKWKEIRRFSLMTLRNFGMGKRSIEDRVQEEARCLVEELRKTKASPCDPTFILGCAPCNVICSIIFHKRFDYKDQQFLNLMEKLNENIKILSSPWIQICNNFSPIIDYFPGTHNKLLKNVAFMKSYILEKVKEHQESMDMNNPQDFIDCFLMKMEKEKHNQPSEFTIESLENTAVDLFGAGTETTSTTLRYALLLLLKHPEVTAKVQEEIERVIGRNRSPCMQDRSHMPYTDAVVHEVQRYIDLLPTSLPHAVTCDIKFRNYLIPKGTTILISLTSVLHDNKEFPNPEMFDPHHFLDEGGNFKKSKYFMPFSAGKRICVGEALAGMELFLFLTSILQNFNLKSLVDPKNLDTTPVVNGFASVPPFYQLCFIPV
On the % scale 0 is the no-effect control and ±100 the full control effect.

| Structure (SMILES) | AC50 | activity, negative = inhibition |
| --- | --- | --- |
| CCOC(=O)c1c(NC(=O)Nc2ccccc2)sc(C)c1C | 3.55 µM (active) | – |
| CCCNC(=O)N1N=C(c2ccc(N)cc2)c2cc3c(cc2[C@H]1C)OCO3 | inactive | – |
| Cc1cccc(CNc2ccnc(-c3ccoc3)n2)c1 | – | -14.6% [at 2.29 µM] (inactive) |
| NC(N)=N/N=C\c1ccc(O)c(C(=O)O)c1 | – | 2.83% [at 11.4 µM] (inactive) |
| CCOC(=O)N/N=C1/C[C@@H](O)[C@@H](O)[C@@H]2[C@@H]3C(=O)N(C(C)(C)C)C(=O)[C@H]3CC[C@@H]12 | – | 6.14% [at 11.4 µM] (inactive) |
| CCNC(=O)c1ccc(-n2nc(C)cc2-c2ccccc2)cc1 | 7.94 µM (active) | – |
| O=C(Nc1ccccc1)N1CCCC2(CCN(S(=O)(=O)c3ccccc3)CC2)C1 | 10 µM (active) | – |
| CO[C@H]1COC(=O)[C@@H](C)COC(=O)[C@@H](COCc2ccccc2)NC(=O)C/C=C\[C@H]1C | – | 6.52% [at 11.4 µM] (inactive) |
| c1cncc(-c2cc(-n3ccnc3)ncn2)c1 | – | 12.2% [at 2.29 µM] (inactive) |
| COc1ccc2[nH]c(=O)c(CN(CCO)C(=O)c3cccs3)cc2c1 | inactive | – |
| C/C(=N\OC(=O)c1ccc(F)cc1)c1nccs1 | inactive | – |
| CC(=O)OCCNC(=O)c1cccnc1 | inactive | – |
| COc1ncc2nc(-c3ccccc3)c(=O)n(-c3ccccc3)c2n1 | inactive | – |
| COCCNc1nc(-c2ccc(N(C)C)cc2)nc2ccccc12 | – | 8.62% [at 2.29 µM] (inactive) |
| O=C(COc1ccc(Cl)cc1)NCCC1=CCCCC1 | 3.98 µM (active) | – |
| CCOc1ccccc1NC(=O)CSc1nnc(-c2cnccn2)n1C | inactive | – |
| O=c1c(-c2ccccc2)nc2cnc(N3CCNCC3)nc2n1Cc1ccc(F)cc1 | 10 µM (active) | – |
| Cc1ccc(NC(=O)c2ccccc2C(=O)O)cc1C | – | -16.6% [at 11.4 µM] (inactive) |
| N#C/C(=C\c1ccc(N2CCCC2)c([N+](=O)[O-])c1)c1nc2ccccc2[nH]1 | 2.51 µM (active) | – |
| COC(=O)[C@@]1(Cc2ccccc2)[C@H]2c3cc(C(=O)N(C)C)n(Cc4c(CO)[nH]cc(C)c4=O)c3C[C@H]2CN1C(=O)c1ccccc1 | 0.631 µM (active) | – |
| NS(=O)(=O)c1cc(C(=O)O)c(Cl)c([N+](=O)[O-])c1Cl | – | 8.24% [at 11.4 µM] (inactive) |
| CC(=O)N1CCC2(CC1)CCN(C(=O)Nc1cccc(F)c1)CC2 | inactive | – |
| CCOc1ccc2ccccc2c1C(=O)N[C@@H]1C(=O)N2[C@@H]1SC(C)(C)[C@@H]2C(=O)O | inactive | – |
| CN(C)C(=O)c1ccc(-c2cncnc2NCCN2CCOCC2)cc1 | – | 0.0156% [at 2.29 µM] (inactive) |

| Structure (SMILES) | AC50 | activity, negative = inhibition |
| --- | --- | --- |
| COc1cc2c(c(O)c1OC)C(=O)C(OC)CCC2 (centres undefined) | inactive | – |
| O=C(Nc1ccccc1C(=O)O)c1ccc2ccccc2n1 | 8.91 µM (active) | – |
| CN1CCN(c2nc(-c3cccc(C#N)c3)nc3ccccc23)CC1 | – | -2.12% [at 2.29 µM] (inactive) |
| O=C(NC(=S)Nc1cccc(Cl)c1N1CCCCC1)c1ccco1 | 5.01 µM (active) | – |
| O=C(Nc1ccc(S(=O)(=O)N2CCOCC2)cc1)c1ccc(CN2CCc3ccccc3C2)cc1 | 8.91 µM (active) | – |
| O=C(NCCN1CCCC1)C1(S(=O)(=O)c2ccc(Cl)cc2)CC1 | inactive | – |
| O=c1ccc(NS(=O)(=O)c2ccccc2)cn1Cc1ccc(Cl)c(Cl)c1 | 2.51 µM (active) | – |
| CS(=O)(=O)N(CC(=O)Nc1c(F)cccc1F)c1ccc(C23CC4CC(CC(C4)C2)C3)cc1 | 3.98 µM (active) | – |
| O=C(NCc1ccccc1Cl)c1cnccn1 | inactive | – |
| COC(=O)[C@@H]1CC[C@H](C)[C@@H](c2ccc(C)cc2)N1C(=O)c1ccc(/C=N\OC[C@@H](O)COCc2ccco2)cc1 | 3.98 µM (active) | – |
| Cc1cnc(C(=O)OCC(=O)NC(C)C)cn1 | inactive | – |
| Cc1cc(-c2ccccc2)nnc1NCCN1CCOCC1 | inactive | – |
| CCN(CC)C(=O)N1CCN(C)CC1 | inactive | – |
| Cn1c(C(=O)O)c(CC(=O)NCc2cccnc2)c2ccccc21 | 3.55 µM (active) | – |
| CCOC(=O)n1c(=O)n(Cc2ccccc2Cl)c2ccccc21 | 8.91 µM (active) | – |
| CN(C)CC(O)COc1ccc(C(C)(C)c2ccc(OCC(O)CN(C)C)cc2)cc1 (centres undefined) | inactive | – |
| CSc1nc2ccccc2cc1/C=C(\C#N)c1ccc(Cl)cc1Cl | 25.1 µM (active) | – |
| Cc1ccccc1C(=O)Oc1ccc(Br)cc1C(=S)N1CCCC1 | 11.2 µM (active) | – |
| O=C(O)CC[C@@H](C(=O)O)N1C(=O)[C@@H]2[C@@H]3CC[C@H](C3)[C@@H]2C1=O | – | 12.5% [at 11.4 µM] (inactive) |
| O=c1[nH]c(SCc2cccc([N+](=O)[O-])c2)nc2nc[nH]c12 | – | 4.13% [at 11.4 µM] (inactive) |
| COc1ccc(-n2c(=O)c(-c3cccs3)nc3cnc(N4CCN(C)CC4)nc32)cc1 | inactive | – |
| COC(=O)c1c(-c2cc(OC)c(OC)c(OC)c2)c2ccnc(OCc3ncccn3)c2c(=O)n1Cc1ccnc(C)c1 | 12.6 µM (active) | – |
| CC1=C(C(=O)OCc2ccccc2)C(c2ccc(Cl)cc2)NC(=O)N1CCCCCC(=O)O (centres undefined) | 12.6 µM (active) | – |
| O=C(N/N=C/c1ccc([N+](=O)[O-])o1)c1cc(-c2ccncc2)nc2ccccc12 | 0.891 µM (active) | – |

| Structure (SMILES) | AC50 | activity, negative = inhibition |
| --- | --- | --- |
| O=C(O)c1c2ccccc2cc2ccccc12 | inactive | – |
| CN(C)c1ncc2nc(-c3cc(F)cc(F)c3)c(=O)n(C[C@H]3CCCO3)c2n1 | inactive | – |
| Cn1c(N)nc2c(nc(OCc3ccccc3)n2[C@@H]2O[C@H](CO)[C@@H](O)[C@@H]2O)c1=O | – | 1.04% [at 11.4 µM] (inactive) |
| CCOC(=O)c1[nH]c2ccc(Cl)cc2c1-c1ccccc1 | inactive | – |
| c1cc(CNCCCN2CCOCC2)ccn1 | inactive | – |
| CC1CN(C(=O)COc2ncnc3ccccc23)CC(C)O1 (centres undefined) | inactive | – |
| O=c1c(-c2ccc(Cl)cc2)[n+]([O-])c2ccccc2n1OCc1ccccn1 | inactive | – |
| COc1cccc(NC(=O)c2cc(-c3cccnc3)nc3c(Cl)cccc23)c1 | 0.794 µM (active) | – |
| Cc1nc(NS(=O)(=O)c2ccc(Br)cc2)c2c3c(sc2n1)CCC3 | 0.224 µM (active) | – |
| N[C@@H](Cc1cnc[nH]1)C(=O)O | inactive | – |
| COc1ccc(COC(=O)N/N=C2/C[C@@H](O)[C@@H](O)[C@@H]3[C@@H]4C(=O)N(c5cccc(Oc6ccccc6)c5)C(=O)[C@H]4CC[C@H]23)cc1 | – | -15.2% [at 11.4 µM] (inactive) |
| O=S(=O)(c1ccccc1)N1CCC2(CC1)CN(Cc1ccccc1)C2 | inactive | – |
| CCCC[C@@H]1C[C@H]1C(NC(=O)c1cccs1)c1ccccc1C(F)(F)F (some centres undefined) | 1 µM (active) | – |
| Cc1ccc(C2Nc3ccccc3C(=O)N2Cc2ccco2)cc1 (centres undefined) | 3.16 µM (active) | – |
| COc1ccc(NC(=O)N2CC3(CCN(C(=O)c4csnn4)CC3)C2)cc1 | inactive | – |
| O=C(N[C@@H](c1ccccc1)[C@@H]1C[C@H]1C(=O)O)OCc1ccccc1 | inactive | – |
| NC(=NCc1ccc(Cl)c(Cl)c1)NC(=O)c1nc(Cl)c(N)nc1N | inactive | – |
| CCOC(=O)CSc1cc(CS(=O)c2ccc(Cl)cc2)nc(-c2ccccc2)n1 (centres undefined) | 1.26 µM (active) | – |
| Cc1ccc(S(=O)(=O)N[C@H](C(=O)N2CCC(C(=O)NCC(=O)O)CC2)C(C)C)cc1 | inactive | – |
| O=C1c2ccccc2N[C@H](c2cc(Cl)cc(Cl)c2O)N1CCc1ccccn1 | 3.16 µM (active) | – |
| Clc1ccc(Nc2ncn[nH]2)cc1 | inactive | – |
| N#C[C@H](c1ccccc1)N1CCCN([C@@H](C#N)c2ccccc2)C1c1ccccc1O (some centres undefined) | 3.16 µM (active) | – |
| Cc1noc(C)c1-c1cc(NCc2cccs2)ncn1 | – | 17.3% [at 2.29 µM] (inactive) |
| COc1cnc(NS(=O)(=O)c2ccc(N)cc2)nc1 | – | -9.19% [at 25.6 µM] (inactive) |

| Structure (SMILES) | AC50 | activity, negative = inhibition |
| --- | --- | --- |
| O=C(OCc1ccc(Cl)cc1Cl)c1cccnc1Cl | 17.8 µM (active) | – |
| Cc1nc(NS(=O)(=O)c2ccccc2C)c2c3c(sc2n1)CCC3 | 2.51 µM (active) | – |
| O=C(NNC(=O)c1ccncc1)c1ccncc1 | – | 0.511% [at 11.4 µM] (inactive) |
| Cc1noc(C)c1-c1nc(Nc2ccncc2)c2ccccc2n1 | – | -10.8% [at 2.29 µM] (inactive) |
| O=C(O)C1=CCNCC1 | inactive | – |
| CN(C)c1ncc2nc(-c3ccccc3)c(=O)n(Cc3ccc(F)cc3)c2n1 | inactive | – |
| Cc1nc(NC(=O)c2ccccc2)sc1-c1csc(Nc2ccc(Cl)cc2Cl)n1 | inactive | – |
| FC(F)(F)c1nnc(-c2ccccc2)nc1Sc1ccccc1 | 7.08 µM (active) | – |
| COc1ccc(-c2nc3cnc(N(C)C)nc3n(C[C@H]3CCCO3)c2=O)cc1 | inactive | – |
| N#CC(=C(/N)Sc1ccccc1N)/C(C#N)=C(/N)Sc1ccccc1N | inactive | – |
| O=C(c1cnccn1)N1CCC[C@@]2(CCN(c3ccccn3)C2)C1 | inactive | – |
| Cc1ccc(/C=N/NC(=O)Cn2nccc2C)o1 | inactive | – |
| COc1ccc(N2CC(C(=O)Nc3cc(C)on3)CC2=O)cc1 (centres undefined) | 14.1 µM (active) | – |
| Cc1ccc(-c2nc3ccccc3o2)cc1NC(=O)Cc1cccs1 | inactive | – |
| Cc1cc2c(c(=O)o1)[C@@H](O)[C@H]1O[C@@H]1C2=O | – | -1.55% [at 11.4 µM] (inactive) |
| COC(=O)C1=C(C)NC(C)=C([N+](=O)[O-])[C@H]1c1ccccc1C(F)(F)F | 2 µM (active) | – |
| CC(C)COC[C@H](CN(Cc1ccccc1)c1ccccc1)N1CCCC1 | inactive | – |
| Cc1ccc(OCC(=O)N/N=C\c2c(C)n(C)c3ccccc23)c([N+](=O)[O-])c1 | inactive | – |
| NS(=O)(=O)c1ccc(N=C2C(=O)Nc3ccccc32)cc1 | – | 0.554% [at 11.4 µM] (inactive) |
| COc1ccc(COC(=O)N/N=C2/C[C@@H](O)[C@@H](O)[C@@H]3[C@@H]4C(=O)N(C(C)(C)C)C(=O)[C@H]4CC[C@@H]23)cc1 | – | -5.52% [at 11.4 µM] (inactive) |
| COc1ccc2[nH]c(-c3ccccc3)c(CCNC(C)=O)c2c1 | 15.8 µM (active) | – |
| COc1cccc([C@H]2Oc3ccc(OC)cc3/C(=N\O[C@@H](C)c3cn([C@H](CO)Cc4ccccc4)nn3)[C@@H]2O)c1 | 1.58 µM (active) | – |
